Measurements as given in PubChem BioAssay (NCI).
This is part of a sample that, as a whole, favours compounds with a hit. Of some 83,000 tested, about 20% had one in any assay.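 Single-dose data. Exposure time 48 hours. Values below 10 considered active.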 Calls of active or inactive are those of the source.

How the values were obtained:
Experiment in all cases: NCI-60 one-dose screen, 48 h (100 = growth as untreated, 0 = no growth, -100 = all killed)
Conditions in all cases: 10 µM
SK-MEL-2 melanoma = tested on: SK-MEL-2 melanoma
EKVX NSCLC = tested on: EKVX NSCLC
SN12C renal = tested on: SN12C renal
UO-31 renal = tested on: UO-31 renal
TK-10 renal = tested on: TK-10 renal
ACHN renal = tested on: ACHN renal
CAKI-1 renal = tested on: CAKI-1 renal
A498 renal = tested on: A498 renal
MOLT-4 leukemia = tested on: MOLT-4 leukemia

Measured: growth

CCn1c(SCc2ccc(C)cc2)nnc1-c1nn(-c2ccc(Cl)cc2Cl)c(-c2ccc(Cl)cc2)c1C
inactive: EKVX NSCLC 10.4% | TK-10 renal 18.1% | CAKI-1 renal 40.5% | A498 renal 18.9%
active: SK-MEL-2 melanoma 4.93% | SN12C renal 1.66% | UO-31 renal 9.59% | ACHN renal 2.32% | MOLT-4 leukemia 2.46%

CCCCN(CCCC)C(=O)[C@H](CC)[C@@H]1CC[C@@H](C)[C@@H]([C@H](C)[C@@H](O)[C@@H](C)C(=O)[C@H](CC)C2O[C@]3(C=C[C@@H](O)[C@]4(CC[C@@](C)([C@H]5CC[C@](O)(CC)[C@H](C)O5)O4)O3)[C@H](C)C[C@@H]2C)O1 (some centres undefined)
inactive: TK-10 renal 18.6% | MOLT-4 leukemia 11.8%
active: SK-MEL-2 melanoma -12.4% | EKVX NSCLC -8.73% | SN12C renal 3.56% | UO-31 renal -11.7% | ACHN renal 7.05% | CAKI-1 renal -3.74% | A498 renal -14.6%

COc1ccc(C2=Cn3c(CCC(=O)c4nc5ccccc5[nH]4)nnc3SC2)cc1
inactive: SK-MEL-2 melanoma 106% | EKVX NSCLC 90.3% | SN12C renal 98.9% | UO-31 renal 82% | TK-10 renal 125% | ACHN renal 110% | CAKI-1 renal 96.9% | A498 renal 58% | MOLT-4 leukemia 43.2%

N#Cc1c(-c2ccc(Cl)cc2)csc1NC(=O)Nc1ccc(Cl)c(C(F)(F)F)c1
inactive: EKVX NSCLC 11.9% | SN12C renal 14.4% | UO-31 renal 28.2% | TK-10 renal 10.3% | CAKI-1 renal 13.5% | A498 renal 35.6%
active: SK-MEL-2 melanoma 5.43% | ACHN renal 3.38% | MOLT-4 leukemia 1.45%

COc1ccc(-c2cc(-c3ccc(Cl)cc3)nc(SCCCC(=O)NO)n2)cc1
inactive: TK-10 renal 13.8%
active: SK-MEL-2 melanoma 0.495% | EKVX NSCLC -19.2% | SN12C renal 2.49% | UO-31 renal -40.9% | ACHN renal 2.98% | CAKI-1 renal -0.0585% | A498 renal -19% | MOLT-4 leukemia 9.27%

C=CCN(CC=C)C(=O)[C@H](CC)[C@@H]1CC[C@@H](C)[C@@H]([C@H](C)[C@@H](O)[C@@H](C)C(=O)[C@H](CC)C2O[C@]3(C=CC(=O)[C@]4(CC[C@@](C)([C@H]5CC[C@](O)(CC)[C@H](C)O5)O4)O3)[C@H](C)C[C@@H]2C)O1 (some centres undefined)
inactive: SK-MEL-2 melanoma 22.1% | EKVX NSCLC 12.8% | SN12C renal 19.8% | TK-10 renal 35.5% | CAKI-1 renal 13.7% | A498 renal 22.2% | MOLT-4 leukemia 28.8%
active: UO-31 renal 0.66% | ACHN renal 5.47%

COc1ccc(-c2cc(-c3ccc(Cl)cc3)nc(SCCCCCCC(=O)NO)n2)cc1OC
inactive: SK-MEL-2 melanoma 89.3% | EKVX NSCLC 51.6% | SN12C renal 70.6% | UO-31 renal 20.1% | TK-10 renal 61.1% | ACHN renal 38.1% | CAKI-1 renal 30.3% | A498 renal 67.9% | MOLT-4 leukemia 16.2%

O=C(CCc1nnc2sc(-c3cc(O)c(O)c(O)c3)nn12)c1nc2ccccc2[nH]1
inactive: SK-MEL-2 melanoma 111% | EKVX NSCLC 96.7% | SN12C renal 107% | UO-31 renal 83.2% | TK-10 renal 117% | ACHN renal 106% | CAKI-1 renal 100% | A498 renal 75.2% | MOLT-4 leukemia 92.3%

CNC(=O)c1cn(C2CC2)c2cc(N3CCN(C(=O)c4cc(OC)c(OC)c(OC)c4)CC3)c(F)cc2c1=O
inactive: SK-MEL-2 melanoma 94.8% | EKVX NSCLC 91.2% | SN12C renal 101% | UO-31 renal 79% | TK-10 renal 92.1% | ACHN renal 99.4% | CAKI-1 renal 90.9% | A498 renal 88.4% | MOLT-4 leukemia 99.7%

CC(C)(C)c1ccc(S(=O)(=O)Oc2ccc(NC(=O)C3CCCCC3)cc2)cc1
inactive: SK-MEL-2 melanoma 31.6% | EKVX NSCLC 23.8% | SN12C renal 60.2% | UO-31 renal 38% | TK-10 renal 57.8% | ACHN renal 25.7% | CAKI-1 renal 58.3% | A498 renal 90% | MOLT-4 leukemia 33.5%

CC(=O)N[C@H](C(=O)N[C@@H](CCCNC(=N)N)C(=O)N[C@@H](CCCCN)C(=O)N[C@@H](CCCNC(=N)N)C(=O)N[C@]1(C)CCC/C=C\CCC[C@@](C)(C(=O)N[C@@H](CC(C)C)C(=O)N[C@@H](CC(C)C)C(=O)N[C@@H](CCC(N)=O)C(=O)N[C@@H](CCC(=O)O)C(=O)N[C@@H](CCCNC(=N)N)C(=O)N[C@@H](CCC(=O)O)C(=O)N[C@@H](CC(C)C)C(=O)N[C@H](C(=O)N[C@@H](CCC(=O)O)C(N)=O)C(C)C)NC(=O)[C@H](CCCNC(=N)N)NC(=O)[C@H](CC(C)C)NC1=O)C(C)C
inactive: SK-MEL-2 melanoma 101% | EKVX NSCLC 101% | SN12C renal 103% | UO-31 renal 114% | TK-10 renal 96.2% | ACHN renal 109% | CAKI-1 renal 98.9% | A498 renal 116% | MOLT-4 leukemia 105%

CC(C)(C)OC(=O)CN1CCc2c(sc3ncnc(N/N=C/c4ccccc4Br)c23)C1
inactive: SK-MEL-2 melanoma 87.4% | EKVX NSCLC 44.5% | SN12C renal 73.3% | UO-31 renal 37.6% | TK-10 renal 90.8% | ACHN renal 56.6% | CAKI-1 renal 51.3% | A498 renal 77% | MOLT-4 leukemia 11.1%

O=C(CCCSc1nc(-c2ccccc2)cc(-c2ccc(Cl)cc2)n1)NO
active: EKVX NSCLC -10.5% | SN12C renal 6.93% | UO-31 renal -26.4% | ACHN renal -0.78% | CAKI-1 renal 2.37% | A498 renal -15.3%
inactive: SK-MEL-2 melanoma 16.4% | TK-10 renal 21.9% | MOLT-4 leukemia 11.2%

CC(C)(C)OC(=O)N1CCc2c(sc3ncnc(N/N=C/c4cccc5ccccc45)c23)C1
inactive: SK-MEL-2 melanoma 49.4% | SN12C renal 32.8% | TK-10 renal 36.9% | CAKI-1 renal 24.2% | MOLT-4 leukemia 14.4%
active: EKVX NSCLC 8.53% | UO-31 renal -8.22% | ACHN renal 6.63% | A498 renal 4.77%

O=C(CCCSc1nc(-c2ccc(Cl)cc2)cc(-c2ccc(Cl)cc2)n1)NO
inactive: SK-MEL-2 melanoma 20.8% | TK-10 renal 24.3%
active: EKVX NSCLC -19.7% | SN12C renal 4.81% | UO-31 renal -34.9% | ACHN renal 2.26% | CAKI-1 renal 2.08% | A498 renal -3% | MOLT-4 leukemia 4.91%

O=C(Nc1ccc(OS(=O)(=O)c2ccccc2)cc1)C1CCCCC1
inactive: SK-MEL-2 melanoma 88.4% | EKVX NSCLC 84.3% | SN12C renal 96.4% | UO-31 renal 96.7% | TK-10 renal 97.4% | ACHN renal 104% | CAKI-1 renal 93.1% | A498 renal 105% | MOLT-4 leukemia 74%

COc1ccc(-c2cc(-c3ccccc3)nc(SCCCC(=O)NO)n2)cc1
active: SK-MEL-2 melanoma -7.04% | EKVX NSCLC -23.3% | SN12C renal -8.2% | UO-31 renal -52% | TK-10 renal 6.16% | ACHN renal -17.8% | CAKI-1 renal -16.4% | A498 renal -44.3% | MOLT-4 leukemia 4.82%

C=CCN(CC=C)C(=O)[C@H](CC)[C@@H]1CC[C@@H](C)[C@@H]([C@H](C)[C@@H](O)[C@@H](C)C(=O)[C@H](CC)C2O[C@]3(C=C[C@@H](O)[C@]4(CC[C@@](C)([C@H]5CC[C@](O)(CC)[C@H](C)O5)O4)O3)[C@H](C)C[C@@H]2C)O1 (some centres undefined)
active: SK-MEL-2 melanoma -7.12% | EKVX NSCLC -5.86% | SN12C renal 6.36% | UO-31 renal -12.6% | ACHN renal 5.93% | CAKI-1 renal 1.41% | A498 renal -2.03%
inactive: TK-10 renal 16.2% | MOLT-4 leukemia 19.4%

COc1ccc(-c2csc(NC(=O)c3ccc(Cc4n[nH]c(=O)c5cccnc45)cc3)n2)cc1
inactive: SK-MEL-2 melanoma 110% | EKVX NSCLC 66.6% | SN12C renal 89.1% | UO-31 renal 51.9% | TK-10 renal 115% | ACHN renal 88.2% | CAKI-1 renal 84.5% | A498 renal 95.8% | MOLT-4 leukemia 97.2%

Clc1ccc(C2=NN=C3C(Cc4ccccc4)=Nc4ccccc4N3C2)cc1
inactive: SK-MEL-2 melanoma 105% | EKVX NSCLC 86% | SN12C renal 83.2% | UO-31 renal 63.1% | TK-10 renal 68.4% | ACHN renal 63.2% | CAKI-1 renal 55.4% | A498 renal 68.5% | MOLT-4 leukemia 61.3%

Cc1c[nH]c(=O)n(Cc2nnc(CCC(=O)c3nc4ccccc4[nH]3)o2)c1=O
active: MOLT-4 leukemia 9.42%
inactive: SK-MEL-2 melanoma 25.2% | EKVX NSCLC 54.9% | SN12C renal 30.2% | UO-31 renal 44.2% | TK-10 renal 64.1% | ACHN renal 61.1% | CAKI-1 renal 63.5% | A498 renal 11.5%

Cc1[nH]c2ccccc2c1/C=N/Nc1ncnc2sc3c(c12)CCN(CC(=O)OC(C)(C)C)C3
inactive: SK-MEL-2 melanoma 92.6% | EKVX NSCLC 134% | SN12C renal 85.3% | UO-31 renal 65.5% | TK-10 renal 101% | ACHN renal 54.2% | CAKI-1 renal 47.2% | A498 renal 51.8% | MOLT-4 leukemia 46.5%

O=C(O)c1ccc(-n2cc(CNc3ccc(Oc4ccccc4)cc3)c(-c3ccccc3)n2)cc1
inactive: SK-MEL-2 melanoma 88.5% | EKVX NSCLC 85.1% | SN12C renal 93.4% | UO-31 renal 76.6% | TK-10 renal 90.1% | ACHN renal 87.4% | CAKI-1 renal 86.4% | A498 renal 83.2%
active: MOLT-4 leukemia -4.16%

CCC(C)[C@H](NC(C)=O)C(=O)N[C@@H](CCCNC(=N)N)C(=O)N[C@@H](CCCCN)C(=O)N[C@@H](CC1CCC(O)CC1)C(=O)NC(C(=O)N[C@@H](CCSC)C(=O)N[C@@H](CCCNC(=N)N)C(=O)N[C@@]1(C)CCC/C=C\CCC[C@@](C)(C(=O)NC(C(=O)N[C@@H](CCC(=O)O)C(=O)N[C@@H](CC(C)C)C(=O)N[C@H](C(=O)N[C@@H](CCC(=O)O)C(N)=O)C(C)C)[C@@H](C)O)NC(=O)[C@H](CCC(N)=O)NC(=O)[C@H](CC(C)C)NC(=O)[C@H](CC(C)C)NC1=O)[C@@H](C)O (some centres undefined)
inactive: SK-MEL-2 melanoma 100% | EKVX NSCLC 99.5% | SN12C renal 93.2% | UO-31 renal 106% | TK-10 renal 96.4% | ACHN renal 106% | CAKI-1 renal 99.4% | A498 renal 120% | MOLT-4 leukemia 97.3%

COc1cc2ncnc(NC3CCC(O)CC3)c2cc1OC (centres undefined)
inactive: SK-MEL-2 melanoma 97.1% | EKVX NSCLC 80.8% | SN12C renal 106% | UO-31 renal 76.2% | TK-10 renal 90% | ACHN renal 94.9% | CAKI-1 renal 88.5% | A498 renal 93.7% | MOLT-4 leukemia 62.8%

COc1cc(-c2nc3ccccc3o2)cc(CN2CCCCC2)c1O
inactive: SK-MEL-2 melanoma 89.3% | EKVX NSCLC 66.5% | SN12C renal 62.1% | UO-31 renal 43.9% | TK-10 renal 129% | ACHN renal 64.8% | CAKI-1 renal 85.2% | A498 renal 55.2% | MOLT-4 leukemia 48.8%
